Common to all, as to design: scale not given: direction of the effect not stated beside the values
Test [1] deals with Protein translocase subunit SecA (Escherichia coli (strain K12)) (UniProt P10408). In words: Assay to Identify E. coli SecA ATPase Inhibitors. The format is functional. Conditions: 30 µM.
For test [2], the target named is T1, Ubiquitin-activating enzyme e1, putative (Leishmania donovani (strain BPK282A1)) (UniProt E9BSI1).
T1 sequence (whole entry): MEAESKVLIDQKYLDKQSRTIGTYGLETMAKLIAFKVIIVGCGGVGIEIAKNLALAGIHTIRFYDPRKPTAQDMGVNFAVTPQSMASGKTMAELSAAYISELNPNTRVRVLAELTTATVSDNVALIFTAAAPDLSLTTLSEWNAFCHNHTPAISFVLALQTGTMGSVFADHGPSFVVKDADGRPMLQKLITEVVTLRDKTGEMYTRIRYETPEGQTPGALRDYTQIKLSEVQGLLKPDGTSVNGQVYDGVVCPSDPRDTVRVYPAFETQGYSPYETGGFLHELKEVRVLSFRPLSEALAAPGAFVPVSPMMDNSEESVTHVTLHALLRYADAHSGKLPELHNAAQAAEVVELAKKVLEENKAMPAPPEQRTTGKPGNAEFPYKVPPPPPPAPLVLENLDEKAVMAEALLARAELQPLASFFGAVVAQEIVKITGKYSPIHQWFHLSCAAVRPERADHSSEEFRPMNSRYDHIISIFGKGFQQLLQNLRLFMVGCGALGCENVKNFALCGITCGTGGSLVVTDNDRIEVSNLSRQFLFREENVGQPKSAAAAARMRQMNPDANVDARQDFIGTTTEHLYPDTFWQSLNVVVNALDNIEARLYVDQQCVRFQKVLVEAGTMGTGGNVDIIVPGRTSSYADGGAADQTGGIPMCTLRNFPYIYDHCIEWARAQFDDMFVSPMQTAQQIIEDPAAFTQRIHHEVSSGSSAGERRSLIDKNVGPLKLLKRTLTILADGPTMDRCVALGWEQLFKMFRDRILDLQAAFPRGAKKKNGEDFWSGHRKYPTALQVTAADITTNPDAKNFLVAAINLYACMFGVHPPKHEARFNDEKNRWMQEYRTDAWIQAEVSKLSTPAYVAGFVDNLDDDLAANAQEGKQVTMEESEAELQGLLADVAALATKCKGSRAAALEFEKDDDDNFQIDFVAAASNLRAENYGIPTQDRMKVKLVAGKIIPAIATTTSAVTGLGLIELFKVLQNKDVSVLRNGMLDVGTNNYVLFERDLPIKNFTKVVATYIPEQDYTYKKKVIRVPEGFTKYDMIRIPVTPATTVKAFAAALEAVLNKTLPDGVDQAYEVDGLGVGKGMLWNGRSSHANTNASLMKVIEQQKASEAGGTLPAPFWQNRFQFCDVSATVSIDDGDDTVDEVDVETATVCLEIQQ
In words: Leishmania donovani Ubiquitin Activating Enzyme (LdE1). The format is functional. Conditions: 30 µM.

Test [3] addresses AMP-activated protein kinase, AMPK (Homo sapiens) (UniProt P54646+O43741+P54619+Q9UGJ0+Q9Y478+Q13131+Q9UGI9). Nature of the test: AMP-dependent Kinase enzyme assay. An in vitro enzyme assay that detects ADP turnover that is directly proportional to AMPK activity. This uses naive AMPK that is activated during the assay with MK-8722. Conditions: 30 µM. The test is classed as functional.

Test [4] has as its target Sialic acid-binding Ig-like lectin 9 (Homo sapiens) (UniProt Q9Y336). Nature of the test: Hs-Siglec9 ALPHAscreen SOP 20170721. Conditions: 10 µM. A general note: Alpha assays give light when donor and acceptor beads are brought close together.
The test system of the next test is Trypanosoma cruzi. In words: Trypanosoma cruzi phosphomannomutase and mannose-1-phosphate guanylyltransferase assay. The test is classed as functional. Conditions: 10 µM.
For test [5], the target named is T2, Arginase-2, mitochondrial (Homo sapiens) (UniProt P78540).
T2 sequence (whole entry): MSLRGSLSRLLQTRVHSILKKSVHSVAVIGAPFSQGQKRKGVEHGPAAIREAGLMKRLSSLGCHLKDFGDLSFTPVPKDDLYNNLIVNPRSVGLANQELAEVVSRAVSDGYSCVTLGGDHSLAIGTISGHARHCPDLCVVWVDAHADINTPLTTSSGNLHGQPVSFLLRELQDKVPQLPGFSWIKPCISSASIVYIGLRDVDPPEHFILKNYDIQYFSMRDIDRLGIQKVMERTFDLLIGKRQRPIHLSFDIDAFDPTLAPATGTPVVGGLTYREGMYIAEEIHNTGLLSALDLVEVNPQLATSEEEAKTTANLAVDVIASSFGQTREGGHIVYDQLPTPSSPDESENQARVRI
Nature of the test: in vitro enzyme assay to detect the production of urea directly proportional to the activity of Arginase II. Note: in the data most compounds retested in dose-response had high values. The test is classed as functional. Conditions: 33.3 µM.

Test [6] has as its target T3, Proteasome subunit beta (Trypanosoma cruzi) (UniProt O96673).
T3 sequence (whole entry): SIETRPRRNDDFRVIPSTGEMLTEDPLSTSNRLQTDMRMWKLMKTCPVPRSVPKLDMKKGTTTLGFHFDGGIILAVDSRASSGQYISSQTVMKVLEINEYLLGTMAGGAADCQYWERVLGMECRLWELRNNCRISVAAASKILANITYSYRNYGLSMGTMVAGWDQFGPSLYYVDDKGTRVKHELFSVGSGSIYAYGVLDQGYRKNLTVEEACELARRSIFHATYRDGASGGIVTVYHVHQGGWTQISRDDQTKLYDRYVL
In words: Trypanosoma cruzi proteasome chymotrypsin-like activity (TcProtChymo) assay. Note: in the data most compounds retested in dose-response had high values. The test is classed as functional. Conditions: 9.37 µM.

For a further test, the species on record is Homo sapiens. Nature of the test: To identify inhibition of the IFN signalling (Jak-Stat) pathway via expression of an eGFP reporter gene under the control of an IFN-stimulated response element (ISRE) containing MxA promoter. The format is functional. Conditions: 30 µM.
The target in test [7] is T4, Tyrosyl-tRNA synthetase, putative (Trypanosoma cruzi (strain CL Brener)) (UniProt Q4DSP6).
T4 sequence (whole entry): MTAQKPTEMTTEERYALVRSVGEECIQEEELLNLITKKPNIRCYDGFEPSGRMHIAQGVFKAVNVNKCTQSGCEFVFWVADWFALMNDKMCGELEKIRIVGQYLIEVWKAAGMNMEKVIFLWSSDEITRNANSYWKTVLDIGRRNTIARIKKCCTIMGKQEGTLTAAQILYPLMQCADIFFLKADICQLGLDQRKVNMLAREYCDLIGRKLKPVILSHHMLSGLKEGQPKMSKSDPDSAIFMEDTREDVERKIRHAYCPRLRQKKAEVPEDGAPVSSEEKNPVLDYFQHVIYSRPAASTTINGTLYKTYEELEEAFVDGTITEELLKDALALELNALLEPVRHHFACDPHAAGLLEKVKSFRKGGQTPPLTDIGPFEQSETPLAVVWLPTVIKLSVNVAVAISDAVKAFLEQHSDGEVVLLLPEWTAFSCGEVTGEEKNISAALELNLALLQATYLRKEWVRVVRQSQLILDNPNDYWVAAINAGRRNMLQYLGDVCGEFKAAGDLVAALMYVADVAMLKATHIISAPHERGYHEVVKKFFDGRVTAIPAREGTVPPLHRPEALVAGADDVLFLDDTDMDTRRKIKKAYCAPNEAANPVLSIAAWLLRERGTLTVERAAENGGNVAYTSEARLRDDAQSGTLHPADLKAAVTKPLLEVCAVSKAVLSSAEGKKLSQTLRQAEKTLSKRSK
In words: Trypanosoma cruzi tyrosyl tRNA synthetase (TcYRS) _High Tyrosine SOP. Note: in the data most compounds retested in dose-response had high values. The format is functional. Conditions: 30 µM.

Test [8] concerns the target T4, Tyrosyl-tRNA synthetase, putative (Trypanosoma cruzi (strain CL Brener)). In words: Trypanosoma cruzi tyrosyl tRNA synthetase (TcYRS) SOP. The test is classed as functional. Conditions: 30 µM.
Test [9] has as its target Chromo domain-containing protein 1 (Saccharomyces cerevisiae (strain ATCC 204508 / S288c) (Baker's yeast)) (UniProt P32657). In words: ScCHD-1 Enzyme Inhibition Assay. Note: in the data most compounds retested in dose-response had high values. The test is classed as functional. Conditions: 30 µM.

From ChEMBL document CHEMBL3988442, “University of Dundee, Small-Polar-MMV Screening Library” (2021) come the findings set out here.

For some of these results: Measured potencies and affinities stand elsewhere.

Chain of Chromo domain-containing protein 1 (Saccharomyces cerevisiae (strain ATCC 204508 / S288c) (Baker's yeast)) (P32657 whole entry, the tested form may be a part): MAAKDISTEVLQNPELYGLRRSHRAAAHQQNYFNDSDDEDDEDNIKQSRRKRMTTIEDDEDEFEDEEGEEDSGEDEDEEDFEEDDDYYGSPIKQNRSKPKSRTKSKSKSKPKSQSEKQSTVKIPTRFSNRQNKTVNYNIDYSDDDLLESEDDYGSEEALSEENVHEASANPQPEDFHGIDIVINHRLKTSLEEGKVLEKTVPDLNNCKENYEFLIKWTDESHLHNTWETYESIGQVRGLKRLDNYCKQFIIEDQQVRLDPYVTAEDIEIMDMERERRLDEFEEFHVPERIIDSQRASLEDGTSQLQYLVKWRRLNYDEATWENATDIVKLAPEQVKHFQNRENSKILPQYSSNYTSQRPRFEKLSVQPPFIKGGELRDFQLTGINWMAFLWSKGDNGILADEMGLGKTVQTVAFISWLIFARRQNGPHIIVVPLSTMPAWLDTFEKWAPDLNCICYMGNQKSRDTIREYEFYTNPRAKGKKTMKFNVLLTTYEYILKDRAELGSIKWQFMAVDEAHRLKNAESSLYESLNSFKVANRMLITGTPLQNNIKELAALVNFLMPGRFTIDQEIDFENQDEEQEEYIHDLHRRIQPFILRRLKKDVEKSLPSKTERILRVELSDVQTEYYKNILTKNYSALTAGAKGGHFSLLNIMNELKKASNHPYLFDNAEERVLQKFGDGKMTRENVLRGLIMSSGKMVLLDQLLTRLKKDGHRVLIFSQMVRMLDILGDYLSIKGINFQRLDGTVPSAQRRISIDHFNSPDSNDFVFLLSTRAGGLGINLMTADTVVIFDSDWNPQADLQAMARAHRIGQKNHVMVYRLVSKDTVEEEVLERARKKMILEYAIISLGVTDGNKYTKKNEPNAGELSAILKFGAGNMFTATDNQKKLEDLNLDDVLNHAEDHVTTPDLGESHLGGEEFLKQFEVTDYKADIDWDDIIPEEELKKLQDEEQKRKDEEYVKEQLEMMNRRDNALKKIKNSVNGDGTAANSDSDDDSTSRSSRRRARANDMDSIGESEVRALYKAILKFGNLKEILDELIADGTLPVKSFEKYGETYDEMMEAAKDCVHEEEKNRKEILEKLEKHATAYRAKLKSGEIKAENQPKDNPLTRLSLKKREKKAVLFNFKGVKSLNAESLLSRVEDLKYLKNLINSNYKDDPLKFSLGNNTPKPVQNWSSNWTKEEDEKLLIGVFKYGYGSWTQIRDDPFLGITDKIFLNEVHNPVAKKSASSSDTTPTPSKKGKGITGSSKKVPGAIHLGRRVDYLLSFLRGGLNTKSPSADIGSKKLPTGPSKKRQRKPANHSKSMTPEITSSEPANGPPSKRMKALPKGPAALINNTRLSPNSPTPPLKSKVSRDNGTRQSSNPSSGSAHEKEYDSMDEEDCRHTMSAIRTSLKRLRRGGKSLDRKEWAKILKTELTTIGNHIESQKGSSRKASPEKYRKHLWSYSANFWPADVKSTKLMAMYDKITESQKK
Chain of Sialic acid-binding Ig-like lectin 9 (Homo sapiens) (Q9Y336 whole entry): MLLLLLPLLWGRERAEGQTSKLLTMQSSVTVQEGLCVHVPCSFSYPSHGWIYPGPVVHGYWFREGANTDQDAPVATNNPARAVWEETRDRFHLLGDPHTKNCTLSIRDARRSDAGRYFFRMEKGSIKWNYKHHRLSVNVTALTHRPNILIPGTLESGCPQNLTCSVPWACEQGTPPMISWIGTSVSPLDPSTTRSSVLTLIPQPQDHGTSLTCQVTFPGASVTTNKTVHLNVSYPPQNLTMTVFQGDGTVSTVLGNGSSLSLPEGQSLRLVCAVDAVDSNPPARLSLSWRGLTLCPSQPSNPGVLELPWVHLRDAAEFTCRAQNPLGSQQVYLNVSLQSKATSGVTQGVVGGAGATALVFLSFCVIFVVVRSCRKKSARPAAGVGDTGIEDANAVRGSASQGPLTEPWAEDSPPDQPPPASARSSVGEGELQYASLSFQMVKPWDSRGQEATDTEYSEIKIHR
Chain of Protein translocase subunit SecA (Escherichia coli (strain K12)) (P10408 whole entry): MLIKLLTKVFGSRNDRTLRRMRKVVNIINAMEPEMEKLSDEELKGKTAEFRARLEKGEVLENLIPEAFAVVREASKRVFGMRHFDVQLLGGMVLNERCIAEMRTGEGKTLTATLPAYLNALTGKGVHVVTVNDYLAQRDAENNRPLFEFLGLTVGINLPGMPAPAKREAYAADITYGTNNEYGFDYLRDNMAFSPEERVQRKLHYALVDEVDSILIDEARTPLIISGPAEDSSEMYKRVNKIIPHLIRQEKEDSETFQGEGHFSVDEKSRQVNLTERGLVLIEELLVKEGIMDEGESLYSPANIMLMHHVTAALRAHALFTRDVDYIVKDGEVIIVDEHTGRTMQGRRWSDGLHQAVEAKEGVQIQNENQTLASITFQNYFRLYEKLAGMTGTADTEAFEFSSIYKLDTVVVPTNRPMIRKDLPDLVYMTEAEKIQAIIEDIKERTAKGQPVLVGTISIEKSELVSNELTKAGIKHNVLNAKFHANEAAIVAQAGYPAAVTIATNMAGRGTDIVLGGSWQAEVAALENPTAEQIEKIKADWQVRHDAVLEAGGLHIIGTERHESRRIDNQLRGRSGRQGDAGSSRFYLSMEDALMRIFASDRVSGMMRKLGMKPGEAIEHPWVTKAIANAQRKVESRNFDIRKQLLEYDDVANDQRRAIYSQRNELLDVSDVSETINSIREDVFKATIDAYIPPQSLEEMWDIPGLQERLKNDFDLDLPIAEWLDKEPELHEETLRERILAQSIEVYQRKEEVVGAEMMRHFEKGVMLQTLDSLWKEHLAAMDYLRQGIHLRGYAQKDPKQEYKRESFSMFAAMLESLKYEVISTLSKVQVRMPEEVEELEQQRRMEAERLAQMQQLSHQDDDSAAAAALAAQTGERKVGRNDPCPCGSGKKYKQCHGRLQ

Regarding `CCc1nc2n(n1)CC(NCc1ccnc(-c3ccccc3)n1)CC2` (stereo unspecified), the Percent Effect in [1] is -0.451%; in test [2] it was 0%; in test [3] it was -2.11%; in test [4] it was 2.45%; in the test with Trypanosoma cruzi, 6.26%; in test [5], 3.6%. For the same molecule, the Percent Effect in [6] is -4.32%; in the test listed under Homo sapiens, -20.9%; in [7], 3.45%; in test [8], 6.17%; in test [9], 0.195%.

`Cc1[nH]ccc1C(=O)N1CCC(c2nnc(Cn3ccnc3)n2C)CC1`: the Percent Effect in [1] is -1.99%; in [2], 8.22%; in test [3], -2.31%; in test [4], 4.71%; with Trypanosoma cruzi, -4.56%; in test [5] it was -4.79%. The Percent Effect amounted to 15.3% in test [6]; 22.3% in the test listed under Homo sapiens; 6.25% in [7]; 16.1% in test [8]; 0.967% in test [9].

Consider `Cc1cccc(Cn2c3c(ccc2=O)CCN(Cc2ccoc2)CC3)n1`, for which the Percent Effect was -0.765% in test [1]; 8.22% in [2]; -3.21% in [3]; 11.9% in test [4]; 7.54% in the test with Trypanosoma cruzi; -14% in [5]. For the same molecule, the Percent Effect in test [6] is 10.5%; in the test listed under Homo sapiens, 6.67%; in test [7] it was 4.17%; in test [8], 6.17%; in test [9], -3.8%.

On to `Cc1noc(CN(Cc2ccc3c(c2)OCO3)C2CCCC2)n1`, for which the Percent Effect in test [1] is -1.22%; in test [2], 10.8%; in test [3], -9.58%; in test [4], 6.53%; in the test on Trypanosoma cruzi it was -1.04%; in test [5] it was -12%. For the same molecule, the Percent Effect in [6] is 6.67%; in the test filed under Homo sapiens, 29.7%; in test [7], 3.45%; in test [8], 3.7%; in test [9], -9.8%.

For `CCN(CC)C(=O)Nc1cc2c(cc1SC)OCCO2`, the Percent Effect is -0.336% in [1]; 8.11% in test [2]; -6.12% in test [3]; 9.01% in test [4]; 3.71% in the test on Trypanosoma cruzi; 27.5% in test [5]. The Percent Effect in [6] was 3.47%; in the test filed under Homo sapiens, -7.38%; in [7] it was 4.95%; in [8] it was 8.54%; in test [9], -6.4%.

On to `c1cnnc(N2CCCC(NCc3nc(C4CC4)no3)C2)c1` (stereo unspecified), for which the Percent Effect is -4.19% in test [1]; -2.6% in [2]; -5.27% in test [3]; 7.57% in test [4]; 7.18% in the test on Trypanosoma cruzi; 23.4% in test [5]. In addition, the Percent Effect in test [6] was 11.3%; in the test filed under Homo sapiens, -1.78%; in test [7] it was 16.1%; in test [8] it was 28.4%; in test [9], -2.42%.

`Cc1occc1C(=O)N1CCCC2(CCN(CCN3CCCC3)C2=O)C1` (stereo unspecified): the Percent Effect is -3.31% in test [1]; -2.6% in test [2]; -1.22% in [3]; 14.5% in [4]; 6.79% in the test with Trypanosoma cruzi; -12.4% in test [5]. Moreover, the Percent Effect in [6] was 7.82%; in the test listed under Homo sapiens, -2.84%; in [7] it was -11.8%; in [8] it was -11.1%; in test [9], -0.372%.

For `N#Cc1ccc(C(=O)N2CCn3c(Cn4cccn4)cnc3C2)cc1`, the Percent Effect in test [1] was -4.62%; in test [2], 2.67%; in test [3], 0.576%; in test [4] it was 1.75%; in the test with Trypanosoma cruzi, -3.86%; in test [5] it was -57.5%. For the same molecule, the Percent Effect was 5.98% in [6]; -6.78% in the test filed under Homo sapiens; 2.08% in test [7]; 7.5% in test [8]; -3.56% in [9].

Consider `O=C(NC[C@]12COC[C@H]1CN(Cc1nccs1)C2)c1ccccc1`, for which the Percent Effect in test [1] is -4.56%; in [2] it was 17.3%; in test [3], -62.1%; in test [4], 6.67%; in the test on Trypanosoma cruzi, 3.34%; in test [5], -6.87%. In addition, the Percent Effect is 15.7% in [6]; 4.15% in the test listed under Homo sapiens; 2.12% in test [7]; 7.69% in test [8]; -9.52% in test [9].

`Cc1cc(C(=O)N2CCCCC2C)ccc1NCC(=O)N1CCOCC1` (stereo unspecified): the Percent Effect in test [1] is -3.46%; in [2] it was 18.2%; in test [3] it was 9.95%; in test [4] it was -0.936%; in the test with Trypanosoma cruzi, 8.8%; in [5] it was 5.69%. For the same molecule, the Percent Effect was 15.5% in test [6]; 29.1% in the test filed under Homo sapiens; -2.91% in [7]; 24.4% in test [8]; -5.86% in test [9].

In the case of `CC(C)c1nc(C2CCCN(C(=O)Cc3cccnc3)C2)no1` (stereo unspecified), the Percent Effect in [1] is -0.76%; in [2] it was 16.2%; in test [3] it was -13.3%; in test [4], -2.67%; in the test on Trypanosoma cruzi, -10.3%; in [5], -1.6%. Besides, the Percent Effect is 2.16% in [6]; 25.4% in the test filed under Homo sapiens; 5.42% in [7]; 6.17% in test [8]; -2.89% in test [9].
